Source: PubChem BioAssay
BRCT inh green – qHTS Assay for Inhibitors of BRCT-Phosphoprotein Interaction (Green Fluorophore); Breast cancer type 1 susceptibility protein (Homo sapiens), P38398; BRCA1 BRCT-phosphopeptide binding, green fluorescence polarization; Potency, µM (titrated, usually from 76.9 µM), inactives show top-dose activity change, negative = inhibition, most hits filed as inhibitors; 75,000 tested, 0.05% active;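 further: potency means the concentration at half of the fitted maximal effect; plate controls were peptide without protein for full effect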
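Compounds were incubated for 12 min at room temperature with a complex of 100 nM fluorescein-tagged pBACH1 decapeptide and 250 nM His-tagged BRCT protein. Buffer was phosphate pH 7.3 with EDTA, DTT and Tween 20. Disruption of binding lowers the polarization signal.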
USP2a inh – qHTS Assay for Inhibitors of Ubiquitin-specific Protease USP2a | Ubiquitin carboxyl-terminal hydrolase 2 (Homo sapiens), O75604 | USP2a enzymatic assay, qHTS inhibition | Potency, µM (highest dose often 38.3 µM), for inactives: at the top dose activity change, negative = inhibition, actives largely listed as inhibitors | 60,000 tested, 0.1% active; further: potency means the concentration at half of the fitted maximal effect; nearly all actives have a fitted effect of over 60% in size
Target sequence (O75604 whole entry, looked up): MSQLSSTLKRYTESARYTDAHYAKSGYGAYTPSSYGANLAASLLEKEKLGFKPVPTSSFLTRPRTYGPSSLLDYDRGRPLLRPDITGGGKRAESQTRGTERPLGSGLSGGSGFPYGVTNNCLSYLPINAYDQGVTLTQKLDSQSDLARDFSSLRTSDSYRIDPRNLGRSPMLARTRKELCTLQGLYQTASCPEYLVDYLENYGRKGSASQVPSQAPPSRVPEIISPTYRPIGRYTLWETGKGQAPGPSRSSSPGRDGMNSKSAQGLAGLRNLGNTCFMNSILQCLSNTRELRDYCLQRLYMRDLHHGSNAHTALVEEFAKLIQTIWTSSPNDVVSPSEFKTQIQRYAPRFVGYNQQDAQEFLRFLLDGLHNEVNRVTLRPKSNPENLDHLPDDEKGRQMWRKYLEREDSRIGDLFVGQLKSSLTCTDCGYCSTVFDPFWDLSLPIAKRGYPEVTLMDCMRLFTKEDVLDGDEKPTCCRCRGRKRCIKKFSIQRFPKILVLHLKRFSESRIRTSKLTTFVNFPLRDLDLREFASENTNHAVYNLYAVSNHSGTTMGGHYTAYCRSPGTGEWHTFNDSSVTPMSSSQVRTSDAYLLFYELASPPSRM
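Inhibition is measured in a cell-free coupled assay with 20 nM USP2 core, 20 nM Ub-PLA2 and 20 uM NBD C6-HPC, 2.5 h incubation. Activity normalized to NEM control.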
DNA Pol III inh – qHTS Assay for Inhibitors of DNA Polymerase III Holoenzyme System | reconstituted DNA polymerase III holoenzyme replication, biochemical | Potency, µM (titrated, usually from 57.1 µM), inactives show top-dose activity change, negative = inhibition | 71,000 tested, 0.25% active; further: potency means the concentration at half of the fitted maximal effect; on the % scale 0 is the no-effect control and ±100 the full control effect
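Reconstituted *E. coli* holoenzyme (0.35 nM Pol III, 1 nM beta, 154 nM SSB, 2 nM primase) was preincubated with compound for 15 min at RT. Synthesis on 1.4 nM ssM13Gori ran 35 min, then was stopped with PicoGreen/EDTA and read as dsDNA fluorescence.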
BRCT PPI red – qHTS Assay for Inhibitors of BRCT-Phosphoprotein Interaction (Red Fluorophore); Breast cancer type 1 susceptibility protein (Homo sapiens), P38398; BRCT-phosphopeptide binding, red fluorescence polarization; Potency, µM (titrated, usually from 76.9 µM), without a hit: at the top dose activity change, negative = inhibition, hits mostly inhibitors; 75,000 tested, 0.03% active; AID 892, 2007; further: on the % scale 0 is the no-effect control and ±100 the full control effect
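Rhodamine-labelled pBACH1 10-mer (100 nM) bound to BRCT domain (100 nM) at pH 7.3; compounds incubated 12 min room temperature, polarization read. Free peptide defines full inhibition; unlabelled decapeptide titrated as control.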
TsaE inh – qHTS Assay for Inhibitors of YjeE. tRNA threonylcarbamoyladenosine biosynthesis protein TsaE (Escherichia coli (strain …. purified YjeE enzyme, qHTS inhibition assay. Potency, µM. 71,000 tested, 0.05% active. AID 605, 2007
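Purified YjeE (10 uM) with BODIPY Texas Red-labeled ADP probe (2 uM); compounds pin-transferred, 15 min at room temperature. Binding inhibition read as decreased fluorescence polarization; ADP titration as control.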
The depositor's hits bear a star; i = inactive; u = inconclusive; x = no result shown; ! = a repeat was not active; [ ] = dose if it differs, or a comment. Only some compounds are listed: those with a hit (about 0.36% of all), similar ones and a draw of the others. The call rests on the fitted dose curve; in most records, active means well fitted curve in the direction sought with a large enough effect; inconclusive means small, poorly fitted or top-dose-only effect, or another doubt; inactive means no such curve, though single readings can be large; an effect the other way counts as inactive or inconclusive.

SMILES	BRCT inh green	USP2a inh	DNA Pol III inh	BRCT PPI red	TsaE inh
O=C(Nc1ccc(C(=O)Nc2ccc(C(=O)Nc3ccc(S(=O)(=O)O)c4cc(S(=O)(=O)O)cc(S(=O)(=O)O)c34)cc2)cc1)Nc1ccc(C(=O)Nc2ccc(C(=O)Nc3ccc(S(=O)(=O)O)c4cc(S(=O)(=O)O)cc(S(=O)(=O)O)c34)cc2)cc1	-7.8%	x	31.6µM*	56.1%	i
N#Cc1c(-c2ccco2)c2c([nH]c1=S)CCCC2	8.4%	12.6µM*	-25.9%	-2.5%	i
Oc1cc(O)c2c(c1)O[C@@H](c1ccc(O)c(O)c1)[C@H](O[C@@]1(c3cc(O)c(O)c(O)c3)Oc3cc(O)cc(O)c3[C@H](O)[C@@H]1O)C2	-0.8%[15.4 µM]	x	1µM*	1.7%[15.4 µM]	i
O=C1CC(c2ccc(O)c(O)c2)Oc2cc(O)cc(O)c21 (configuration not stated)	-1.4%[3.08 µM]	-2.0%	x	18.6%	x
Nc1cc2c(nc3c4ccccc4c(N)cc3[n+]2-c2cccc3ccccc23)c2ccccc12 (tested in a mixture with another compound)	-1.4%[15.4 µM]	x	-4.5%[11.4 µM]	2.0%[15.4 µM]	u
O=c1oc2c(CN3CCCCCC3)c(O)ccc2cc1-c1nc2ccccc2[nH]1	31.6µM*	63.7%	93.8%	2.0%	i
Cn1c(SCC(=O)O)nc2ccccc2c1=O	-2.2%	-0.9%	-1.4%	-0.4%	i
Cc1cc(O)cc(=O)o1	-1.4%[3.08 µM]	0.6%	x	-1.2%	x
O=C1c2ccccc2C(=O)c2c1ccc(O)c2O	-6.5%	24.6%	x	-2.8%	x
O=C(CCNS(=O)(=O)c1cccs1)Nc1ccccc1F	7.9%	5.1%	3.8%	-0.2%	i
O=C(NCC1CCCO1)c1cc(-c2ccco2)nc2ccccc12 (configuration not stated)	-2.7%	5.9%	31.6µM*	-0.2%	i
O=C(NC1=NCCS1)c1ccc2c(c1)C(=O)N(Cc1ccco1)C2=O	-1.6%	21.9%	-6.4%	1.2%	i
COC(=O)c1ccccc1	1.1%	x	-5.4%	0.0%	i
O=C1SC(SCc2ccccc2)=N/C1=C\c1ccco1	-1.1%	21.8%	-20.6%	-4.0%	i
Cn1c(COc2ccc(Cl)cc2)nnc1SCc1ncc(-c2ccccc2)o1	0.8%	17.3%	-2.5%	0.3%	i
C=CC(C)(C)c1[nH]c2ccccc2c1C1=C(O)C(=O)C(c2c[nH]c3c(CC=C(C)C)cccc23)=C(O)C1=O	-5.9%	x	1.26µM*	-5.8%	100µM*
Cc1cc(NC(=O)CSc2nc3c(c(-c4cccnc4)c2C#N)CCC3)no1	-0.1%	-2.8%[7.66 µM]	3.16µM*	1.9%	i
O=C(c1ccco1)N1CCN(C(=O)c2cc(-c3ccncc3)nc3ccc(Br)cc23)CC1	1.2%	17.7%	-1.3%	0.4%	i
CN(C)S(=O)(=O)c1nc(Cl)c2[nH]cnc2n1	-0.2%[15.4 µM]	x	-8.5%[11.4 µM]	1.7%[15.4 µM]	i
N.N.O=C(O)C1(C(=O)O)CCC1.[Pt]	-2.0%[3.08 µM]	-19.5%	7.94µM*	0.6%	i
COc1ccc2c(c1)c(=O)oc1cc(OCC(=O)NC3CC3)ccc12	-2.2%	7.6%	15.8µM*	-1.3%	i
N#Cc1c(N)nc2c(c1-c1ccco1)CCCCC2	-0.1%	-9.8%	-1.1%	1.3%	i
C=CCNc1nc(N(c2ccccc2)c2ccccc2)nc(-n2ccnc2)n1	-1.1%	12.9%	-4.6%	1.2%	i
CCCCCCC/C=C\CCCCCCCCC(=O)O	-4.9%	12.6µM*	-6.3%	-2.4%	i
CN(C)c1ccc2nc3c(C(=O)O)cc(=O)c(O)c-3oc2c1	-1.9%[15.4 µM]	x	3.16µM*	-2.1%[15.4 µM]	i
O=C(O)c1cc(-c2ccco2)nc2ccc(Br)cc12	-2.5%	2.4%	25.1µM*	-3.4%	i
COc1cccc2c1C(=O)c1c(O)c3c(c(O)c1C2=O)C[C@](O)(C(=O)CO)C[C@H]3O[C@@H]1C[C@H](N)[C@H](O)[C@H](C)O1	11.7%[34.4 µM]	21.7%[17.1 µM]	0.794µM*	u	i
Cc1nccc2[nH]c(=O)c(C(=O)NC3CCCCC3C)cc12 (configuration not stated)	-3.3%	9.9%	-3.4%	-1.1%	i
O=C1c2ccc(O)c(O)c2C(=O)c2c(O)ccc(O)c21	0.3%[3.08 µM]	3.98µM*	x	31.6µM*	x
